From PubChem BioAssay (NCI)
Several values for one entry are separate records, joined by “and”; a condition that tells them apart may be missing. Equal values may be shown once. Compounds without any hit were thinned out: in the full panel of roughly 83,000, 20% have a hit.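 Cell lines were cultured in 96-well plates, exposed to a single compound concentration, and assessed for percent growth 48 hours later.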 Activity calls are given as the source filed them. Rule for the calls: active = growth percent below 10; inactive = the rest.

Columns and labels:
Experiment in all cases: NCI-60 one-dose screen, 48 h (100 = growth as untreated, 0 = no growth, -100 = all killed)
Conditions in all cases: 10 µM unless noted
[1] = system: HCT-15 colon
[2] = system: HT29 colon
[3] = system: SNB-75 CNS
[4] = system: SNB-19 CNS
[5] = system: U251 CNS
[6] = system: PC-3 prostate
[7] = system: SK-MEL-5 melanoma
[8] = system: UACC-62 melanoma
[9] = system: LOX IMVI melanoma
[10] = system: SK-MEL-28 melanoma
[11] = system: SK-MEL-2 melanoma
[12] = system: EKVX NSCLC
[13] = system: SN12C renal
[14] = system: UO-31 renal
[15] = system: TK-10 renal
[16] = system: CAKI-1 renal
[17] = system: A498 renal
[18] = system: HL-60(TB) leukemia
[19] = system: CCRF-CEM leukemia
[20] = system: ACHN renal

SMILES: C[C@]12CCc3sc(Nc4ccc(F)cc4F)nc3C1=CC[C@@H]1[C@@H]2CC[C@]2(C)C(=O)CC[C@@H]12
- growth [1]: 7.76% (active)
- growth [2]: 30.1% (inactive)
- growth [3]: 69.4% (inactive)
- growth [4]: 74.1% (inactive)
- growth [5]: 40.7% (inactive)
- growth [6]: 52.9% (inactive)
- growth [7]: 76.9% (inactive)
- growth [8]: 67.6% (inactive)
- growth [9]: -49.7% (active)
- growth [10]: 84.4% (inactive)
- growth [11]: 76.4% (inactive)
- growth [12]: 78.4% (inactive)
- growth [13]: 64.1% (inactive)
- growth [14]: 42.9% (inactive)
- growth [15]: 50.2% (inactive)
- growth [16]: 38.4% (inactive)
- growth [17]: 77.8% (inactive)
- growth [18]: 21.4% (inactive)
- growth [19]: 10.1% (inactive)

SMILES: COc1ccc(O)c2c(=O)c3c(OC)cc4c(c3oc12)[C@@H]1C=CO[C@@H]1O4
- growth [1]: 53.3% (inactive)
- growth [2]: 54.3% (inactive)
- growth [3]: 38.5% (inactive)
- growth [4]: 81% (inactive)
- growth [5]: 73.4% (inactive)
- growth [6]: 76.7% (inactive)
- growth [7]: 25.9% (inactive)
- growth [8]: 7.2% (active)
- growth [9]: 72.6% (inactive)
- growth [10]: 98.2% (inactive)
- growth [11]: 6.45% (active)
- growth [12]: 6.71% (active)
- growth [13]: 73.1% (inactive)
- growth [14]: 51.9% (inactive)
- growth [20]: 5.59% (active)
- growth [16]: 35.9% (inactive)
- growth [17]: 87% (inactive)
- growth [18]: 65.8% (inactive)
- growth [19]: 92.6% (inactive)

SMILES: CO[C@@H]([CH2][Hg][O]C(=O)c1ccccc1)[C@@H]([CH2][Hg][O]C(=O)c1ccccc1)OC
- growth [1]: -93.1% (active)
- growth [2]: 95.7% (inactive)
- growth [3]: 85.6% (inactive)
- growth [4]: 96.5% (inactive)
- growth [5]: 93.3% (inactive)
- growth [6]: 88.7% (inactive)
- growth [7]: 86.5% (inactive)
- growth [8]: 95.2% (inactive)
- growth [9]: 36% (inactive)
- growth [10]: 112% (inactive)
- growth [11]: 105% (inactive)
- growth [12]: 110% (inactive)
- growth [13]: 98.2% (inactive)
- growth [14]: 88.8% (inactive)
- growth [20]: 99% (inactive)
- growth [16]: 94.3% (inactive)
- growth [17]: 117% (inactive)
- growth [18]: 64.9% (inactive)
- growth [19]: -6.61% (active)

SMILES: CCOP(=O)(NC)OCC
- growth [1]: 112% (inactive)
- growth [2]: 109% (inactive)
- growth [3]: 103% (inactive)
- growth [4]: 102% (inactive)
- growth [5]: 107% (inactive)
- growth [6]: 85.4% (inactive)
- growth [7]: 100% (inactive)
- growth [8]: 108% (inactive)
- growth [9]: 102% (inactive)
- growth [10]: 104% (inactive)
- growth [11]: 124% (inactive)
- growth [12]: 146% (inactive)
- growth [13]: 106% (inactive)
- growth [14]: 92.2% (inactive)
- growth [15]: 129% (inactive)
- growth [16]: 111% (inactive)
- growth [17]: 74.3% (inactive)
- growth [18]: 73.9% (inactive)
- growth [19]: 93.4% (inactive)

SMILES: CCCCCCCCCCCCCCCC[n+]1ccccc1
- growth [1]: 17.1% (inactive) and 15.2% (inactive)
- growth [2]: -68.2% (active) and -58.8% (active)
- growth [3]: -77.3% (active) and -40.5% (active)
- growth [4]: -88.4% (active) and -62.6% (active)
- growth [5]: -90.4% (active) and -76.3% (active)
- growth [6]: -48.7% (active) and -80.9% (active)
- growth [7]: -100% (active) and -94.8% (active)
- growth [8]: -68% (active) and -46.2% (active)
- growth [9]: -72.9% (active) and -79.8% (active)
- growth [10]: -55% (active) and -30.7% (active)
- growth [11]: -83.3% (active) and -80.1% (active)
- growth [12]: -47.9% (active) and -2.17% (active)
- growth [13]: -37.9% (active) and -29.2% (active)
- growth [14]: -28% (active) and 11.7% (inactive)
- growth [20]: -23.8% (active) and 7.44% (active)
- growth [16]: -16.1% (active) and -34.4% (active)
- growth [17]: -18.7% (active) and -7.63% (active)
- growth [18]: -55.7% (active)
- growth [19]: -69% (active) and -43.7% (active)

SMILES: C#COc1cccc(Nc2ncnc3cc(NC(=O)CF)ccc23)c1
- growth [1]: 28.6% [6.25 µM] (inactive)
- growth [2]: 4.41% [6.25 µM] (active)
- growth [3]: 48.2% [6.25 µM] (inactive)
- growth [4]: 33.7% [6.25 µM] (inactive)
- growth [5]: 23.1% [6.25 µM] (inactive)
- growth [6]: 36% [6.25 µM] (inactive)
- growth [7]: 36.2% [6.25 µM] (inactive)
- growth [8]: 26.4% [6.25 µM] (inactive)
- growth [9]: 36.8% [6.25 µM] (inactive)
- growth [10]: 60.4% [6.25 µM] (inactive)
- growth [11]: 21.6% [6.25 µM] (inactive)
- growth [12]: 67.8% [6.25 µM] (inactive)
- growth [13]: 54.7% [6.25 µM] (inactive)
- growth [14]: 60.9% [6.25 µM] (inactive)
- growth [15]: 60.7% [6.25 µM] (inactive)
- growth [16]: 45.5% [6.25 µM] (inactive)
- growth [17]: 75.3% [6.25 µM] (inactive)
- growth [18]: 54.5% [6.25 µM] (inactive)
- growth [19]: -7.49% [6.25 µM] (active)

SMILES: Nc1c(Cl)c(Cl)nc(C(=O)O)c1Cl
- growth [1]: 95% (inactive)
- growth [2]: 110% (inactive)
- growth [3]: 71.4% (inactive)
- growth [4]: 95.1% (inactive)
- growth [5]: 94.2% (inactive)
- growth [6]: 84.9% (inactive)
- growth [7]: 108% (inactive)
- growth [8]: 92.4% (inactive)
- growth [9]: 90.7% (inactive)
- growth [10]: 120% (inactive)
- growth [11]: 92.5% (inactive)
- growth [12]: 86.5% (inactive)
- growth [13]: 93.6% (inactive)
- growth [14]: 71.1% (inactive)
- growth [15]: 99.2% (inactive)
- growth [16]: 90.1% (inactive)
- growth [17]: 138% (inactive)

SMILES: N#CC(N)c1ccccc1 (stereo not given)
- growth [1]: 104% (inactive)
- growth [2]: 111% (inactive)
- growth [3]: 97.4% (inactive)
- growth [4]: 105% (inactive)
- growth [5]: 105% (inactive)
- growth [6]: 104% (inactive)
- growth [7]: 101% (inactive)
- growth [8]: 99.5% (inactive)
- growth [9]: 101% (inactive)
- growth [10]: 113% (inactive)
- growth [11]: 122% (inactive)
- growth [13]: 104% (inactive)
- growth [14]: 86.3% (inactive)
- growth [15]: 109% (inactive)
- growth [20]: 105% (inactive)
- growth [16]: 102% (inactive)
- growth [17]: 81.2% (inactive)
- growth [18]: 102% (inactive)
- growth [19]: 107% (inactive)

SMILES: C=CC[PH+](c1ccccc1)c1ccccc1.C=CC[PH+](c1ccccc1)c1ccccc1.[Pt+2].[S-]c1ncccn1.[S-]c1ncccn1
- growth [1]: -29.3% (active)
- growth [2]: 0.0923% (active)
- growth [3]: 58.3% (inactive)
- growth [4]: 74.9% (inactive)
- growth [5]: 59.1% (inactive)
- growth [6]: 38.8% (inactive)
- growth [7]: 66.6% (inactive)
- growth [8]: 27.7% (inactive)
- growth [9]: -68.3% (active)
- growth [10]: -30.9% (active)
- growth [11]: 75% (inactive)
- growth [12]: 2.19% (active)
- growth [14]: -94.5% (active)
- growth [15]: -3.54% (active)
- growth [20]: -43.3% (active)
- growth [16]: 5.27% (active)
- growth [17]: 103% (inactive)
- growth [19]: 6.99% (active)

SMILES: C=CC[PH+](c1ccccc1)c1ccccc1.C=CC[PH+](c1ccccc1)c1ccccc1.[Pt+2].[S-]c1nc2ccccc2[nH]1.[S-]c1nc2ccccc2[nH]1
- growth [1]: 70% (inactive)
- growth [2]: -30.4% (active)
- growth [3]: -64.5% (active)
- growth [4]: 5.65% (active)
- growth [5]: -83% (active)
- growth [6]: 9.47% (active)
- growth [7]: -94.9% (active)
- growth [8]: -48.9% (active)
- growth [9]: -95% (active)
- growth [10]: -47.1% (active)
- growth [11]: -72.9% (active)
- growth [12]: 33% (inactive)
- growth [14]: 35.2% (inactive)
- growth [15]: -12.2% (active)
- growth [20]: 42.3% (inactive)
- growth [16]: 25% (inactive)
- growth [17]: -16.1% (active)
- growth [18]: -20.8% (active)
- growth [19]: 6.12% (active)

SMILES: CC(=O)OC1CC2(O)C(CCC3(C)C(c4ccc(=O)oc4)CCC32O)C2(C)CCC(OC3OC(CO)C(O)C(O)C3O)C=C12 (stereo not given)
- growth [1]: -85.2% (active)
- growth [2]: -55% (active)
- growth [3]: -61.4% (active)
- growth [4]: -94% (active)
- growth [5]: -92.1% (active)
- growth [6]: -55.2% (active)
- growth [7]: -91.9% (active)
- growth [8]: -65.6% (active)
- growth [9]: -85.4% (active)
- growth [10]: -31.7% (active)
- growth [11]: -23.2% (active)
- growth [12]: -89.1% (active)
- growth [14]: -80.8% (active)
- growth [15]: -92.3% (active)
- growth [20]: -79.8% (active)
- growth [16]: -93.5% (active)
- growth [17]: -33.8% (active)
- growth [18]: -46.1% (active)
- growth [19]: -25.1% (active)

SMILES: CN1CCN(c2ccc(Cl)cc2)CC1
- growth [1]: 20.1% (inactive)
- growth [2]: 26.4% (inactive)
- growth [3]: 111% (inactive)
- growth [4]: 93.9% (inactive)
- growth [5]: 70.1% (inactive)
- growth [6]: 107% (inactive)
- growth [7]: 101% (inactive)
- growth [8]: 86.4% (inactive)
- growth [9]: 70.5% (inactive)
- growth [10]: 99.1% (inactive)
- growth [11]: 18.1% (inactive)
- growth [12]: 107% (inactive)
- growth [14]: 86.1% (inactive)
- growth [15]: 102% (inactive)
- growth [20]: -11.9% (active)
- growth [16]: 24.1% (inactive)
- growth [17]: 97% (inactive)
- growth [18]: 48.7% (inactive)
- growth [19]: 87.3% (inactive)

SMILES: C[C@]12CC[C@H]3[C@@H](C[C@@H]4SC(Nc5ccccc5)=N[C@@]45C/C(=N/O)CC[C@]35C)[C@@H]1CCC2=O
- growth [1]: 44.3% (inactive)
- growth [2]: 32.1% (inactive)
- growth [3]: 76% (inactive)
- growth [4]: 60.3% (inactive)
- growth [5]: 37.5% (inactive)
- growth [6]: 60.5% (inactive)
- growth [7]: 84.5% (inactive)
- growth [8]: 86% (inactive)
- growth [9]: -4.53% (active)
- growth [10]: 73.3% (inactive)
- growth [11]: 69% (inactive)
- growth [12]: 86.6% (inactive)
- growth [14]: 91.5% (inactive)
- growth [15]: 102% (inactive)
- growth [20]: 60.4% (inactive)
- growth [16]: 59.3% (inactive)
- growth [17]: 96.3% (inactive)
- growth [18]: 70.1% (inactive)
- growth [19]: 8.6% (active)

SMILES: CNC(=O)CCl
- growth [1]: 101% (inactive)
- growth [2]: 102% (inactive)
- growth [3]: 96% (inactive)
- growth [4]: 104% (inactive)
- growth [5]: 94.7% (inactive)
- growth [6]: 94.6% (inactive)
- growth [7]: 96.4% (inactive)
- growth [8]: 96.1% (inactive)
- growth [9]: 100% (inactive)
- growth [10]: 107% (inactive)
- growth [11]: 101% (inactive)
- growth [14]: 96.5% (inactive)
- growth [16]: 94.9% (inactive)
- growth [17]: 92.1% (inactive)
- growth [18]: 119% (inactive)
- growth [19]: 94% (inactive)
